3T3 cytotox: cytotoxic compounds in NIH 3T3 cells; NIH 3T3 viability, CellTiter-Glo ATP luminescence, 48-72 h; Potency, µM (doses to about 96.7 µM), hits mostly inhibitors; 94,000 tested, 4.3% active; further: nearly all actives have a fitted effect of over 55% in size
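Luminescent ATP readout (CellTiter-Glo, 10 min RT) after 48 or 72 hr compound exposure of NIH 3T3 cells seeded at 400 cells/well in 1536-well format; quantitative HTS.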
HEK293 tox: HEK 293 cell cytotoxicity. 94,000 tested, 6.6% active. HEK 293 viability, ATP luminescence (CellTiter-Glo), 48-72 h. Potency, µM (doses to about 115 µM), most hits filed as inhibitors; further: nearly all actives have a fitted effect of over 60% in size
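Viability of HEK 293 cells, plated at 250 cells/well, was judged by cellular ATP after compound treatment for 48 or 72 hr. Luminescence was imaged 10 min after CellTiter-Glo addition at room temperature.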
FLuc inh: blocks purified firefly luciferase enzyme activity; P08659; purified P. pyralis luciferase, luminescence, biochemical; Potency, µM (top dose mostly 115 µM), actives largely listed as inhibitors; 76,000 tested, 2.5% active; AID 1347043; further: nearly all actives have a fitted effect of over 65% in size
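Inhibitors were tested against purified firefly luciferase in a biochemical, low-substrate format (both substrates at 10uM) and luminescence measured with a CCD imager.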
NPR1 antag: blocks ANP-stimulated signaling of human Npr1 receptor. Potency, µM (doses to about 46.3 µM), usual class: inhibitors. HEK293 hNpr1 GloSensor cGMP, ANP-stimulated luminescence. P16066. 76,000 tested, 1.6% active; calls by dose curve; further: nearly all actives have a fitted effect of over 60% in size
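Compound pre-incubated 30 min at room temperature on GloSensor-loaded HEK293 cells stably carrying hNpr1 and the pGS-40F cGMP biosensor. Stimulation uses hNppA at 0.1 nM final; luminescence is taken at baseline and 20 min post-agonist.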
Npr1 antag conf: confirmation of human Npr1 natriuretic peptide receptor antagonists | shares compounds with NPR1 antag | HEK293 hNpr1 cGMP GloSensor luminescence, ANP-stimulated | Potency, µM (highest dose often 57.6 µM), actives largely listed as inhibitors | 1,400 tested, 76% active | AID 1347044; calls by dose curve; further: nearly all actives have a fitted effect of over 70% in size
Npr2 selectivity: antagonizes human Npr2, subtype selectivity check; 1,400 tested, 67% active; shares compounds with NPR1 antag; Potency, µM (doses to about 57.6 µM), actives largely listed as inhibitors; AID 1347046; HEK293 hNpr2 GloSensor cGMP luminescence, CNP-stimulated; calls by dose curve; further: nearly all actives have a fitted effect of over 70% in size
Target sequence (P20594 whole entry, looked up): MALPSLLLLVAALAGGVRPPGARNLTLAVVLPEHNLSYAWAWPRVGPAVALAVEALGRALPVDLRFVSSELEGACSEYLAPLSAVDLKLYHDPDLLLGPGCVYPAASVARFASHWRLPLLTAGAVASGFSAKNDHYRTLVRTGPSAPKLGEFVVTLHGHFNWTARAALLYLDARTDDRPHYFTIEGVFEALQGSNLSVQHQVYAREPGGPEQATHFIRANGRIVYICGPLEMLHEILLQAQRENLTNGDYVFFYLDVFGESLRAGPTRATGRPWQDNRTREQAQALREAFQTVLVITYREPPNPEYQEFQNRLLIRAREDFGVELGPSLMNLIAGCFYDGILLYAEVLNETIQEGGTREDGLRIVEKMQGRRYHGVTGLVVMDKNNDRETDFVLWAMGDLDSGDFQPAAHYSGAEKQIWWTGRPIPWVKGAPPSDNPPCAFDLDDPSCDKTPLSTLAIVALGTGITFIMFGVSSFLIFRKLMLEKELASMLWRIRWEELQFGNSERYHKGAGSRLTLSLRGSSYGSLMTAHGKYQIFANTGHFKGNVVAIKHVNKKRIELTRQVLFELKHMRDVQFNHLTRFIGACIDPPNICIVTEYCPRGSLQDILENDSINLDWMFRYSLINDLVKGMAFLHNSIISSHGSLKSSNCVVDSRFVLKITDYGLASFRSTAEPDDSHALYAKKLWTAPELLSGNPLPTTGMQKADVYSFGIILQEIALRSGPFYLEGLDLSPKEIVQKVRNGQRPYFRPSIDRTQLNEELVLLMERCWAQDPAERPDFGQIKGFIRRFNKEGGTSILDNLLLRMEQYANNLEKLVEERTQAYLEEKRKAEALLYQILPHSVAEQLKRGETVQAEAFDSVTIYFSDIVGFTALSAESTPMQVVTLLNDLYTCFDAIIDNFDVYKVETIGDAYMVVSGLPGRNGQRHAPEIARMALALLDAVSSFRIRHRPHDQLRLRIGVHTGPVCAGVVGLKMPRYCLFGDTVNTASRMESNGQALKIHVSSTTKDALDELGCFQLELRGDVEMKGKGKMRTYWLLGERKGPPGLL
FLuc inh counter: FLuc enzyme inhibition, Npr1 counter-screen | shares compounds with NPR1 antag | purified FLuc enzyme, luminescence, Km substrate | Potency, µM (doses to about 57.6 µM), actives largely listed as inhibitors | 1,400 tested, 0.7% active | AID 1347047
GloSensor ctrl: reduces cGMP signal in GloSensor control cells. shares compounds with NPR1 antag. HEK293 GloSensor cGMP, SNP-stimulated, luminescence. Potency, µM (series often up to 57.6 µM), hits mostly inhibitors. 1,400 tested, 69% active; calls by dose curve; further: nearly all actives have a fitted effect of over 70% in size
Large screens that a line does not name were inactive (follow-up assays come after a bar, where shown). An excerpt weighted towards active compounds, which were near 11% of everything screened. Unless noted, the call rests on the fitted dose curve; in most records, active means well fitted curve in the direction sought with a large enough effect; inconclusive means small, poorly fitted or top-dose-only effect, or another doubt; inactive means no such curve, though single readings can be large; an effect the other way counts as inactive or inconclusive.

COc1cccc(C(=O)N2CCC(C(=O)N3CCC(c4nc5ccncc5[nH]4)C3)CC2)c1 (stereo not given)	none (no result: FLuc inh, NPR1 antag)
O=C(Nc1cccc(-c2cscn2)c1)C1CCN(C(=O)C2CCCO2)CC1 (stereo not given)	none
COc1ccccc1C(CC(=O)NCC(C)C)c1cn(C)c2ccccc12 (stereo not given)	HEK293 tox inconclusive, NPR1 antag inconclusive | Npr1 antag conf inconclusive | Npr2 selectivity inconclusive | FLuc inh counter inactive | GloSensor ctrl inactive
Fc1ccc(CNC[C@H]2Cn3cc(-c4ccccc4)nc3CO2)cc1	3T3 cytotox inconclusive, HEK293 tox inconclusive
Cc1ccsc1C(=O)N1CCC2(CC1)N=C(c1cccc(Br)c1)NO2	3T3 cytotox inconclusive, HEK293 tox inconclusive, NPR1 antag 12.6µM | Npr1 antag conf 27.3µM | Npr2 selectivity inconclusive | FLuc inh counter inactive | GloSensor ctrl 27.3µM
O=C(N[C@H]1CC[C@H](Nc2nccc(-c3cccnc3)n2)C1)c1ccc(O)cc1	3T3 cytotox inconclusive, HEK293 tox inconclusive
Cc1ccccc1C(=O)N1CCN(c2cc(-c3ccc(Cl)cc3)[nH]n2)CC1	3T3 cytotox inconclusive, HEK293 tox inconclusive, NPR1 antag 11µM | Npr1 antag conf 19µM | Npr2 selectivity 24µM | FLuc inh counter inactive | GloSensor ctrl 17µM
COc1ccc(CN2CC3(CCN(C(=O)c4cn[nH]c4-c4ccc(F)cc4)CC3)C2=O)cc1	3T3 cytotox inconclusive, HEK293 tox 28µM, NPR1 antag 11µM | Npr1 antag conf 14µM | Npr2 selectivity 19µM | FLuc inh counter inactive | GloSensor ctrl 12µM
CCOC(=O)C1=CN(CC(=O)Nc2c(C)cc(C)cc2C)S(=O)(=O)N=C1C	HEK293 tox inconclusive, NPR1 antag 11µM | Npr1 antag conf 24µM | Npr2 selectivity inconclusive | FLuc inh counter inactive | GloSensor ctrl 27µM
Cc1ccccc1-c1cnc2[nH]cc(CC(=O)NC(C)C)c2c1	3T3 cytotox inconclusive, HEK293 tox inconclusive, NPR1 antag 28µM | Npr1 antag conf 31µM | Npr2 selectivity 31µM | FLuc inh counter inactive | GloSensor ctrl 35µM
N#Cc1ccc(CN2CCC3(CC2)CC(=O)c2ccccc2O3)cc1	3T3 cytotox inconclusive, HEK293 tox inconclusive, NPR1 antag 28.2µM | Npr1 antag conf 31.4µM | Npr2 selectivity 35.3µM | FLuc inh counter inactive | GloSensor ctrl 25µM
CCOC(=O)C1CCN(C(=O)c2nc3sccn3c2-c2cccc(C#N)c2)CC1	none (no result: FLuc inh, NPR1 antag)
CC(C)NC(=O)N(C1CC1)C1CCOC2(CCN(C(=O)c3ccco3)CC2)C1 (stereo not given)	none (no result: FLuc inh, NPR1 antag)
OC1CC(c2cc(N3CCC(Cc4noc(C5CC5)n4)CC3)ncn2)C1 (stereo not given)	3T3 cytotox inconclusive, NPR1 antag 0.79µM | Npr1 antag conf 0.86µM | Npr2 selectivity 1.2µM | FLuc inh counter inactive | GloSensor ctrl 0.77µM
Cc1nn2c(c1-c1ccccc1OCc1ccccc1)N(C(=O)COc1ccccc1C(N)=O)CCC2	3T3 cytotox 6.31µM, HEK293 tox inconclusive, NPR1 antag 7.08µM | Npr1 antag conf 17.2µM | Npr2 selectivity 10.9µM | FLuc inh counter inactive | GloSensor ctrl inactive
COc1ccc(-c2noc(CC3CCN(C(=O)c4cc(Cl)ccc4F)CC3)n2)cc1	3T3 cytotox inconclusive, HEK293 tox 40µM, NPR1 antag 7.1µM | Npr1 antag conf 9.7µM | Npr2 selectivity 11µM | FLuc inh counter inactive | GloSensor ctrl 9.7µM
COc1ccc(C(=O)N2CCN(c3cc(-c4cccs4)[nH]n3)CC2)c(C)c1	3T3 cytotox inconclusive, HEK293 tox 50µM, NPR1 antag 11µM | Npr1 antag conf 19µM | Npr2 selectivity 19µM | FLuc inh counter inactive | GloSensor ctrl 15µM
CCN(CC)c1cc(CCC(=O)NCCN(C)C2CCCCC2)ccn1	HEK293 tox inconclusive
O=C(NCc1ccc(Cl)cc1)c1cc2n(n1)CC(c1ccc3c(c1)OCO3)OC2 (stereo not given)	3T3 cytotox inconclusive, HEK293 tox inconclusive
COc1ccc(Cn2c(=O)c(C(=O)NCC(F)(F)F)nc3cccnc32)cc1	none (no result: FLuc inh, NPR1 antag)
Clc1cnccc1CN1CCNc2cnc(Oc3ccccc3)cc2C1	3T3 cytotox inconclusive, HEK293 tox 89µM, NPR1 antag 4µM | Npr1 antag conf 6.3µM | Npr2 selectivity 8.9µM | FLuc inh counter inactive | GloSensor ctrl 5µM
O=C(Cc1c[nH]c2ccccc12)NCC12CCC=C1N(CC1CC1)C(=O)CC2 (stereo not given)	none
OC1CC(c2cc(NCCOCc3ccc(Cl)cc3)ncn2)C1 (stereo not given)	3T3 cytotox inconclusive, HEK293 tox inconclusive, NPR1 antag 11.2µM | Npr1 antag conf 21.7µM | Npr2 selectivity inconclusive | FLuc inh counter inactive | GloSensor ctrl 21.7µM
COc1cccc(CNC(=O)C2CN(C(C)C)C(=O)N2)c1 (stereo not given)	none (no result: FLuc inh, NPR1 antag)
Cc1ncoc1C(=O)NCC(=O)N1CCCCCNC(=O)CC1c1ccccc1 (stereo not given)	none
O=C(N1CCOCC1)N1C2CCC1CN(c1ccc(C(F)(F)F)cc1)C2	3T3 cytotox 14.1µM, HEK293 tox inconclusive (no result: FLuc inh, NPR1 antag) | Npr1 antag conf 21.7µM | Npr2 selectivity 21.7µM | FLuc inh counter inactive | GloSensor ctrl 19.3µM
COc1ccc(-c2c(C(=O)N3CCOCC3)nc3sccn23)cc1	none (no result: FLuc inh, NPR1 antag)
COc1cccc(CN2CCC3(CC2)CC(c2cccnc2)=NO3)c1	HEK293 tox inconclusive
O=C(NC1CCN(Cc2ccccc2)CC1)c1cc2n(n1)CC(c1ccc(Cl)cc1)OC2 (stereo not given)	3T3 cytotox inconclusive, HEK293 tox inconclusive, NPR1 antag 10µM | Npr1 antag conf 19µM | Npr2 selectivity 17µM | FLuc inh counter inactive | GloSensor ctrl 12µM
Cc1ccsc1C(=O)N1CCN(c2cc(-c3ccc(Cl)cc3)[nH]n2)CC1	3T3 cytotox 25µM, HEK293 tox inconclusive, NPR1 antag 13µM | Npr1 antag conf 24µM | Npr2 selectivity 27µM | FLuc inh counter inactive | GloSensor ctrl 22µM
Cn1cccc1C(=O)NC[C@H]1O[C@@H](CO)[C@@H](O)[C@H]1N1CCOCC1	none
O=C(Nc1ccc2cn[nH]c2c1)c1ccc2c(c1)OCCN(c1ccccc1)C2	3T3 cytotox 39.8µM, HEK293 tox 44.7µM, NPR1 antag inconclusive | Npr1 antag conf 35.3µM | Npr2 selectivity inconclusive | FLuc inh counter inactive | GloSensor ctrl 35.3µM
CC(C)C(=O)N1CCOc2ccc(CN3CCCCCC3)cc2C1	HEK293 tox inconclusive (no result: FLuc inh, NPR1 antag)
